Data as given in the supplement of paper PMC10338343.
± gives the standard deviation.

test system: EfPiwi piRISC loaded with L1MC piRNA (26 nt); test: pre-steady-state target cleavage rate (min^-1); auxiliary factor: 500 nM Ephydatia muelleri Gtsf1; guide: L1MC piRNA 5'p-UAACUAAAUACUAUGCAAGCUGUAGG; MIWI and MILI are mouse PIWI proteins and EfPiwi is from a freshwater sponge; tags in brackets are library labels; higher = faster piRNA-guided slicing of the target
Experimental: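 Cleave-'n-Seq: a library of target RNAs (target site in constant flanks) at […] was incubated with 1 nM active freshwater sponge Ephydatia fluviatilis Piwi piRISC (synthetic 5'-monophosphorylated piRNA guide) with or without 500 nM EmGtsf1 at 33 °C for 1 min to 16 h. Uncleaved targets were sequenced and the pooled three trials fitted to a burst-and-steady-state model to give the pre-steady-state cleavage rate (min^-1). Sequence is the target site only. Fits with R² ≤ 0 are excluded.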

| Sequence | pre-steady-state target cleavage rate |
| --- | --- |
| UCCUGGUACAGCUUGCAUUGUAUUUAGAAA | 0.00329 ± 0.0019 |
| UCCUGGAUCAGCUUGCAUUGUAUUUAGAAA | 0.00264 ± 0.0021 |
| UCCUGGAACAGCUUGGAUAGUAUUUUGUUA | 0.00249 ± 0.0021 |
| UCCUCCUACAGCUUGCAUAGUAUUUAUUA | 0.00539 ± 0.0031 |
| UCCUGCUAGAGCUUGCAAAGUAUUUAGUUA | 0.00607 ± 0.0018 |
| UCCUCCUACAGCUUGCAUAGUAUUAACUUA | 0.00459 ± 0.0029 |
| UCCUGGAAUAGCUUGCAUAGUAUUUAGUUA | 0.0137 ± 0.0037 |
| UCCUCCUACAGCUUGCAUAGUAUUUAGUCA | 0.00693 ± 0.003 |
| UCCUGGAACAGCUUGCAUAGUAUUUAGUAA | 0.00976 ± 0.0038 |
| UCCUGCUACAGCUUGCUUAGUAUUUAGUAA | 0.00437 ± 0.0017 |
| UCCUGGAUGUGCGUGCAUAGUAUUUAGUUA | 0.00405 ± 0.0027 |
| UCCUCCUUCAGCUUGCAUAGAAUUUAGUUA | 0.00469 ± 0.0021 |
| UCCUGGUACAGCUUGCUUACUAUUUAGUUA | 0.00704 ± 0.0031 |
| UCCUGGAACAGCUUGCAUAGUAUUUUGAUA | 0.00265 ± 0.0024 |
| UCCUGCUAGAGCUAGCAUAGUAUUUAGUUA | 0.00618 ± 0.0016 |
| UCCUGCUAGAGGUUGCAUAGUAUUUAGUUA | 0.00977 ± 0.0027 |
| UCCUGGAUGAGCUUGCAUAGUAGUUAGUUA | 0.00781 ± 0.0027 |
| UCCUGCUACAGCUUGCAUAGUAUUUAGUGUA | 0.00597 ± 0.0021 |
| UCCUGGAUGUGCAUGCAUAGUAUUUAGAUA | 0.00317 ± 0.0024 |
| UCCUGGAAGUCCUUGCAUAGUAUUUAGUUA | 0.0092 ± 0.0031 |

| Sequence | pre-steady-state target cleavage rate |
| --- | --- |
| UCCUGGAAGUGCUUGCAUAGUAUUUAGUAA | 0.00343 ± 0.0027 |
| UCCUCCUUCAGCUUGCAUAGUAAUUAGUUA | 0.0731 ± 0.025 |
| UCCUGGUACAGGUUGCAUAGAAUUUAGUUA | 0.00277 ± 0.0022 |
| UCCUGCUACACCUUGCAUAGUAUUUAGAUA | 0.00254 ± 0.0016 |
| UCCUGCGUACAGCUUGCAUAGUAUUUAGUUA | 0.0434 ± 0.012 |
| UCCUGGUACAGCUUGGAUAGUAUUUAGUAA | 0.00283 ± 0.0021 |
| UCCUGCUACAGCUUGCUUAGUAUUUAGAUA | 0.00495 ± 0.0028 |
| UCCUGCUACAGCAUGCAUAGUAUUUAGUAA | 0.00673 ± 0.0029 |
| UCCUGCUACAGCUUGCAUAGUAUUUAGUUC [g2:g25:cont:t1C] | 0.0645 ± 0.016 |
| UCCUCCUACAGCUUGCAUAGUAAUUAGUUA | 0.0117 ± 0.0045 |
| UCCUGGAUGUCCUUGCAUACUAUUUAGUUA | 0.00333 ± 0.0024 |
| UCCUGGAUGUCGAACCAUACUAAUUAGUUA | < 0.0001 |
| UCCUGGAUGUCGAACGAUACAUUUUAGUUA | < 0.0001 |
| UCCUCCUACAGCUUGCAUAGUAUAUAGAAA | 0.00329 ± 0.0015 |
| UCCUGGUACAGCUUUCAUAGUAUUUAGUUA | 0.00404 ± 0.0023 |
| UCCUGCUACUGCUUGCAUAGUAUUUUGUUA | 0.0061 ± 0.0024 |
| UCCUGGAUCAGCUUGCAUAGUAAAUAGUUA | 0.00673 ± 0.0027 |
| UCCUGGUACACCUUGCAUAGUAUUUAGUUA | 0.00345 ± 0.0027 |
| UCCUGCUACAGCUUGCAGAGUAUUUAGUUA | 0.006 ± 0.0022 |
| UCCUGCUACAGCUUUCAUAGUAUUUAGUUA | 0.00701 ± 0.0022 |
